Here are results for four molecules from PubChem BioAssay (NCATS).

Assay [1] is described as follows: AP1 Signaling Pathway (AID 357; active = well fitted curve in either direction with a large enough effect, not every such curve was filed as active;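 also: ME-180 reporter cells stimulated with EGF at its EC50 level; % is scaled to controls: 0 for no effect and ±100 for the full control effect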). To be noted: ME-180 AP-1-bla reporter, EGF-induced, beta-lactamase ratio, 5 h; at 7.69 µM (top of the series) unless noted. In short, it runs like this:
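A ratiometric CCF4 readout (405 nm excitation; 460 and 530 nm emission) quantified AP-1-driven beta-lactamase in ME-180 cells after 5 h with compound and EC50 EGF; AC50 values were derived for activators and inhibitors.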

Assay [2] concerns the target Cytochrome P450 1A2 (Homo sapiens) (UniProt P05177). In words: p450-cyp1a2 (AID 410; calls by dose curve; also: potency is read from the fitted curve at half-maximal effect;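 as to activity change, negative = inhibition: -100% = full effect of reference inhibitor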). In short, it runs like this: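 Human CYP1A2 (20nM) demethylated Luciferin-ME at its Km (100uM) in 100mM KPO4. After 10 min compound preincubation, NADPH regeneration ran the reaction 60 min at room temperature. Luciferin was read by luminescence, normalized to 57 uM furafylline.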
The nature of assay [3]: NFAT Signaling Pathway (AID 444; active = well fitted curve in either direction with a large enough effect, not every such curve was filed as active;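 also: carbachol stimulus at about its EC50 of 1 µM final; % is scaled to controls: 0 for no effect and ±100 for the full control effect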). To be noted: Jurkat NFAT-bla M1, carbachol, beta-lactamase ratio, 5 h; at 7.69 µM (top of the series) unless noted. In short, it runs like this: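 Jurkat cells with NFAT-driven β-lactamase reporter and co-expressed M1 receptor, stimulated with carbachol (final 1 uM, ~EC50), compound titration, 5 h at 37 °C. CCF4 loaded 1 h at RT; 460/530 nm ratio gave %activity and AC50.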

Assay [4] in a line: Stat Signaling Pathway (AID 446; active = well fitted curve in either direction with a large enough effect, not every such curve was filed as active;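 also: ME-180 cervical cancer cells given 40 pM IL-6 alongside compound; SIE-controlled beta-lactamase reporter measured as 460/530 nm FRET emission ratio; % is scaled to controls: 0 for no effect and ±100 for the full control effect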). To be noted: ME-180 SIE beta-lactamase reporter, IL-6 stimulated, 5 h; at 7.69 µM (top of the series) unless noted. In short, it runs like this:
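ME-180 SIE-bla cells; overnight plating; cpd + IL-6 40 pM, 5 h, 37 C; LiveBLAzer 2.5 h RT; 460/530 nm emission ratio. Normalized to 300 pM IL-6 and 125 nM JAK inhibitor controls.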

Assay [5] concerns the target Glucocorticoid receptor (Homo sapiens) (UniProt P04150). In words: GR-EFC Redistribution (AID 451; calls by dose curve; also: potency is read from the fitted curve at half-maximal effect). To be noted: CHO-K1 GR-EFC translocation, beta-gal luminescence, 2 h. In short, it runs like this: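 CHO-K1 cells expressing nuclear EA and GR-ED fragments of b-gal; compounds titrated up to 46 uM final, 2 h at 37 C. GR nuclear translocation read as complemented b-gal luminescence after 1 h RT detection.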

Assay [6] deals with Mitogen-activated protein kinase 10 (Mus musculus) (UniProt Q61831). The experiment in a line: JNK3 AlphaScreen Assay (AID 530; active = well fitted curve in either direction with a large enough effect, not every such curve was filed as active;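 also: kinase came from lysate of stimulated human HepG2 cells; signal reports phosphorylation of biotinylated GST-cJun 1-79 at Ser73 with 10 µM ATP; % is scaled to controls: 0 for no effect and ±100 for the full control effect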). In short, it runs like this:
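qHTS format: compounds tested as titrations against IL-1beta/TNF-alpha-activated HepG2 lysate JNK3 with biotin-GST-cJun substrate and 10 uM ATP at room temperature. Loss of anti-phospho-cJun AlphaScreen signal indicates inhibition.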

The target of assay [7] is 3',5'-cyclic-AMP phosphodiesterase 4B (Homo sapiens) (UniProt Q07343). The experiment in a line: qHTS Assay for Inhibitors of PDE-IV (AID 607; active = well fitted activation curve with a large enough effect in the main read-out, with a control signal flat, not every such curve was filed as active; also: % of control where 0% means no effect). In short, it runs like this:
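ACTOne HEK293 cells carry a modified cAMP-gated CNG channel and express endogenous PDE4; plated 1000 cells/well, compounds up to 22.9 uM final. Membrane-potential dye fluorescence (ex 535/em 590) was read; parental cells received 10 uM forskolin + 100 uM RO 20-1724.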
A general note: qHTS replaces the single test concentration by a dilution series.

Assay [8] has as its target Cytochrome P450 2D6 (Homo sapiens) (UniProt P10635). The experiment in a line: qHTS Assay for Inhibitors and Substrates of Cytochrome P450 2D6 (AID 891). Also: nearly all actives have a fitted effect of over 60% in size. Also: potency is read from the fitted curve at half-maximal effect. In short, it runs like this: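 Human CYP2D6 (5 nM) with 30 uM Luciferin-ME EGE (at Km) in 100 mM KPO4, compound preincubated 10 min, then NADPH regeneration system for 60 min at room temperature. Luciferin read by luminescence; normalized to 1.43 uM quinidine.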

The target in assay [9] is Glucocorticoid receptor (Homo sapiens) (UniProt P04150). In words: GR-GFP Redistribution (AID 450;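 active = compounds whose dose series gives a full or clear partial fitted curve of increased nuclear translocation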; also: potency is read from the fitted curve at half-maximal effect). The settings on record: U2OS GR-GFP nuclear translocation, laser cytometry, 2 h.
Assay [10] addresses Guanine nucleotide-binding protein G(i) subunit alpha-1 (Homo sapiens) (UniProt P63096). In words: qHTS Assay for Inhibitors of RGS12 GoLoco Motif Activity (Green Fluorophore) (AID 879).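 Also: 0% = labeled peptide with Gαi1 and full inhibition = labeled peptide alone without protein; negative values mean loss of peptide binding seen as reduced polarization.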 In short, it runs like this: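 Fluorescence polarization assay: 50 nM Gαi1 with 10 nM FITC-labeled RGS12 GoLoco peptide in 10 mM Tris pH 7.5, 150 mM NaCl, 0.1 mM GDP, 0.05% NP40, 10 min at room temperature with compound.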

Assay [11] concerns the target Cytochrome P450 3A4 (Homo sapiens) (UniProt P08684). In words: qHTS Assay for Activators of Cytochrome P450 3A4 (AID 885). Also: nearly all actives have a fitted effect of over 65% in size. In short, it runs like this:
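20nM CYP3A4 + 25uM Luciferin-PPXE (=KM), 200mM KPO4; cpd 10 min RT; NADPH regen, 60 min RT; stop w/ detection buffer, 20 min; luminescence. Normalized to 57 uM ketoconazole.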

The nature of assay [12]: qHTS Assay for Identification of Small Molecule Agonists for Thrombopoietin (TPO) Signaling Pathway (AID 917). Also: % is scaled to controls: 0 for no effect and ±100 for the full control effect. In short, it runs like this:
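Reporter: GpIIb promoter–luciferase in murine Ba/F3 expressing human TPO receptor. Pre-starved of IL-3 overnight; compounds with 26 pM TPO, 24 hrs, 37 C/5% CO2; luminescence read.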

Assay [13] addresses Muscarinic acetylcholine receptor M1 (Rattus norvegicus) (UniProt P08482). In words: qHTS Assay for Antagonists of Acetylcholine Muscarinic M1 Receptor: Kinetic Measurement of Intracellular Calcium Response (AID 943).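 Also: Fluo-4 calcium signal as peak divided by basal fluorescence over 4 min; nearly all actives have a fitted effect of over 75% in size.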 In short, it runs like this: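 CHO cells stably expressing rat M1 were loaded with no-wash Fluo-4 dye for 1 h at 37C, pre-incubated 10 min with compound, then challenged with EC80 carbachol (100 nM final); kinetic calcium read 4 min, peak/basal ratio.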

The target is the same in assay [14]. In words: qHTS Assay for Antagonists of Acetylcholine Muscarinic M1 Receptor: Measurement of IP-One Response (AID 944). Also: nearly all actives have a fitted effect of over 75% in size. In short, it runs like this:
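CHO cells expressing rat M1 receptor, recovered overnight, were pre-incubated 10 min with compound, then stimulated 30 min with carbachol at EC80 (200 nM) in LiCl-containing buffer, pH 7.4. IP1 accumulation was read by HTRF (620/665 nm).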

The target in assay [15] is Pyruvate kinase (Leishmania mexicana) (UniProt Q27686). The experiment in a line: qHTS Validation Assay for Inhibitors of Leishmania Mexicana Pyruvate Kinase (AID 945).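 Also: 0% = DMSO only neutral control wells.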 In short, it runs like this:
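The enzyme is a highly purified E451W mutant of LmPYK used at 0.2 nM. It converts 0.5 mM PEP and 0.1 mM ADP over 1 h at room temperature; product ATP is quantified by luciferase luminescence relative to DMSO controls.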

Assay [16] has as its target Pyruvate kinase PKM (Homo sapiens) (UniProt P14618). The experiment in a line: qHTS Assay for Activators of Human Muscle Pyruvate Kinase (AID 954; active = well fitted curve in the direction sought with a large enough effect, not every such curve was filed as active;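 also: 0% = uninhibited enzyme and -100% = no enzyme or full thiadiazolimine inhibition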). In short, it runs like this:
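Luminescence from a luciferase ATP-detection/stop reagent reported PKM2 activity. Reactions contained 0.1 nM purified human enzyme, 0.5 mM PEP, 0.1 mM ADP and 7 mM MgCl2 at pH 7.2, run 1 h at RT.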

The target in assay [17] is Alpha-galactosidase A (Homo sapiens) (UniProt P06280). In words: Counterscreen for Glucocerebrosidase Inhibitors: qHTS Assay for Human alpha-Galactosidase at pH 4.5 (AID 992). Also: 0% is about no effect. In short, it runs like this:
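Enzyme at 2 nM final was combined with compound (0.7 nM to 77 uM) and 80 uM 4-methylumbelliferyl alpha-D-galactopyranoside in 50 mM citric acid, 0.005% Tween-20, pH 4.5. After 20 min at room temperature, fluorescence was read (Ex 365/Em 440 nm); AC50 came from Hill fits.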
For orientation: The purpose of a counterscreen is to sort out artefacts and off-target activity.

Assay [18] concerns the target alpha-glucosidase (Oryza sativa, rice) (UniProt Q653V4). The experiment in a line: Counterscreen for Glucocerebrosidase Inhibitors: qHTS Assay for Rice alpha-Glucosidase at pH 5.0 (AID 997).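 Also: 0% = full activity with enzyme and -100% = basal without enzyme.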 In short, it runs like this:
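Rice alpha-glucosidase (4 nM final) with 400 uM 4-methylumbelliferyl-alpha-D-glucopyranoside in citrate buffer pH 5.0, 20 min at room temperature, stopped at pH 10; fluorescence 365/440 nm, compounds 0.7 nM–77 uM, AC50 from Hill fits.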

Assay [19] has as its target Cytochrome P450 2C19 (Homo sapiens) (UniProt P33261). The experiment in a line: qHTS Assay for Inhibitors and Substrates of Cytochrome P450 2C19 (AID 899). Also: % is scaled to controls: 0 for no effect and ±100 for the full control effect; nearly all actives have a fitted effect of over 60% in size. In short, it runs like this:
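Luminescent read-out of luciferin formed from Luciferin-H EGE (10uM, equal to KM). Enzyme 5nM in 50mM KPO4; compound added, 10 min at 37C, then NADPH regenerating system for 60 min at 37C. Full inhibition defined by 57uM ketoconazole.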

The nature of assay [20]: qHTS Assay for Identification of Small Molecule Antagonists for NFkB Signaling Pathway (AID 895; active = well fitted inhibition curve with a large enough effect in the signal ratio, with a control signal flat, not every such curve was filed as active; the % refers to the signal ratio; also: % is scaled to controls: 0 for no effect and ±100 for the full control effect). In short, it runs like this: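 ME-180 NFkB-bla cells (beta-lactamase under NFkB response element), plated overnight, treated with compound then 10 pM TNF alpha (about EC50) for 5 hrs at 37 C. LiveBLAzer FRET read at 460/530 nm emission, 405 nm excitation.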

Values without a mark were called inactive. Records with an inconclusive call do not appear. Calls of active or inactive are those of the source. Unless noted, calls follow the shape of the dose curve; as a rule, active = well fitted curve in the direction sought with a large enough effect; inconclusive = small, poorly fitted or top-dose-only effect, or another doubt; inactive = no such curve, though single readings can be large; an effect the other way counts as inactive or inconclusive.

Chain of 3',5'-cyclic-AMP phosphodiesterase 4B (Homo sapiens) (Q07343 whole entry, looked up): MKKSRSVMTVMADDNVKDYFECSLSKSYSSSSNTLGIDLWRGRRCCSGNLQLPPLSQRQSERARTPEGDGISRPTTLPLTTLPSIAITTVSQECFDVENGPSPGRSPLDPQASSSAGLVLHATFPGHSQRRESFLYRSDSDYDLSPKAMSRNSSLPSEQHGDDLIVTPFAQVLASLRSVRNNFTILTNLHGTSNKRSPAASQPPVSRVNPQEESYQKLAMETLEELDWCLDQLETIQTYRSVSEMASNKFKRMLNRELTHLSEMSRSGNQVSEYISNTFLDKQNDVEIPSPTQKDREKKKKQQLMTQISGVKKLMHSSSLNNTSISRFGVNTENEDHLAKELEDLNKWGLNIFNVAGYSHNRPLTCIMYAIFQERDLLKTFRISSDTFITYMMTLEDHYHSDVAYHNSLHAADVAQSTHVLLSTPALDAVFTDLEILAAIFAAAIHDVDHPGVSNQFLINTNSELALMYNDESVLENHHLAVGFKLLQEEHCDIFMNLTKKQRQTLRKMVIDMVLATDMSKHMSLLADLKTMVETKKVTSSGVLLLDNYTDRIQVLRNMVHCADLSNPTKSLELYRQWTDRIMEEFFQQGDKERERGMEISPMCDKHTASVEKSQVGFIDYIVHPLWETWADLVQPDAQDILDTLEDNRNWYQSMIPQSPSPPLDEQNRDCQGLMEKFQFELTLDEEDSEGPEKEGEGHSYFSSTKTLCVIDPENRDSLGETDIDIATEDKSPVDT
Chain of Cytochrome P450 1A2 (Homo sapiens) (P05177 whole entry, looked up): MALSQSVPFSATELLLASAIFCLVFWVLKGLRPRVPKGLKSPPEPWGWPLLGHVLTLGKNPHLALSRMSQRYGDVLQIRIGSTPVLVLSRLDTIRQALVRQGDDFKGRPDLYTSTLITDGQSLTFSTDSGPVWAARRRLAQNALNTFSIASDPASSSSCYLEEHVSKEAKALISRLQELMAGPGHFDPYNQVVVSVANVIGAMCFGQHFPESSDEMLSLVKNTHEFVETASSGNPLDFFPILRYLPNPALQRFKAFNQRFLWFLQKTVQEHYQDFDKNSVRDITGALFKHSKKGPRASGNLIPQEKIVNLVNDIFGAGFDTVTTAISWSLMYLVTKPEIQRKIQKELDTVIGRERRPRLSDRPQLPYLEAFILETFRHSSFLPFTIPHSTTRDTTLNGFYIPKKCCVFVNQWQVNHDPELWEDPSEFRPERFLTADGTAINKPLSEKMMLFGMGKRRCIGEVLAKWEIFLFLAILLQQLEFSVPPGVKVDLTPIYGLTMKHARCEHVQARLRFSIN
Chain of Glucocorticoid receptor (Homo sapiens) (P04150 whole entry, looked up, the tested form may be a part): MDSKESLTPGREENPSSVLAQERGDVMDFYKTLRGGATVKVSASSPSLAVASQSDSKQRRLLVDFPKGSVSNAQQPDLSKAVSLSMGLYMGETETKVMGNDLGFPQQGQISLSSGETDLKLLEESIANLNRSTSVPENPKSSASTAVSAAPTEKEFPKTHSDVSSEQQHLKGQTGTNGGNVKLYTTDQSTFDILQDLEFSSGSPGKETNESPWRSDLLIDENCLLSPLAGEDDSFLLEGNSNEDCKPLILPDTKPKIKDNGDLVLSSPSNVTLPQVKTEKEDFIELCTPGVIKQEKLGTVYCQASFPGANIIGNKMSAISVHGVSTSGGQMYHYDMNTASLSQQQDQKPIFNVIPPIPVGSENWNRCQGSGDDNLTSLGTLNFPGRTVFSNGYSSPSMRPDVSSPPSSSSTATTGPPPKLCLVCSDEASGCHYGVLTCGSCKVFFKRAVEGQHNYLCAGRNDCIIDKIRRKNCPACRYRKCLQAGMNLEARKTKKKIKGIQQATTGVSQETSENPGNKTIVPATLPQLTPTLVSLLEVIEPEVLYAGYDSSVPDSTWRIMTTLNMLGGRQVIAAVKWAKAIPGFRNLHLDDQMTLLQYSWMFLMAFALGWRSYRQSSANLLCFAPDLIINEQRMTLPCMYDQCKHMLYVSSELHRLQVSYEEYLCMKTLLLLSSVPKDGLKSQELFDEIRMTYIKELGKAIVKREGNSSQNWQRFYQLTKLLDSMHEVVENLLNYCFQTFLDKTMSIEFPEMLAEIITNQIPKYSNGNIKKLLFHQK
Chain of Muscarinic acetylcholine receptor M1 (Rattus norvegicus) (P08482 whole entry, looked up): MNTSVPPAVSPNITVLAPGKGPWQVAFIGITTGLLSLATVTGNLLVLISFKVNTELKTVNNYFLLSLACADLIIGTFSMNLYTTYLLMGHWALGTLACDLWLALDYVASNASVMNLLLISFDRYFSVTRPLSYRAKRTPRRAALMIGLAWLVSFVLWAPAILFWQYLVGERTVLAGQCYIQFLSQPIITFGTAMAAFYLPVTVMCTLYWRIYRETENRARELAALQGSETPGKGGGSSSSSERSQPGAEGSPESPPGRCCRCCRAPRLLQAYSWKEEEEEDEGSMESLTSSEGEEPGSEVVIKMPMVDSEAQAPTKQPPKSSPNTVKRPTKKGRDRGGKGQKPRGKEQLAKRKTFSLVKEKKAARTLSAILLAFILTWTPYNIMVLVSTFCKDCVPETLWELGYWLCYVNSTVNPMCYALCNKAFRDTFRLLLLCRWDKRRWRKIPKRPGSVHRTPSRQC
Chain of Cytochrome P450 2D6 (Homo sapiens) (P10635 whole entry, looked up): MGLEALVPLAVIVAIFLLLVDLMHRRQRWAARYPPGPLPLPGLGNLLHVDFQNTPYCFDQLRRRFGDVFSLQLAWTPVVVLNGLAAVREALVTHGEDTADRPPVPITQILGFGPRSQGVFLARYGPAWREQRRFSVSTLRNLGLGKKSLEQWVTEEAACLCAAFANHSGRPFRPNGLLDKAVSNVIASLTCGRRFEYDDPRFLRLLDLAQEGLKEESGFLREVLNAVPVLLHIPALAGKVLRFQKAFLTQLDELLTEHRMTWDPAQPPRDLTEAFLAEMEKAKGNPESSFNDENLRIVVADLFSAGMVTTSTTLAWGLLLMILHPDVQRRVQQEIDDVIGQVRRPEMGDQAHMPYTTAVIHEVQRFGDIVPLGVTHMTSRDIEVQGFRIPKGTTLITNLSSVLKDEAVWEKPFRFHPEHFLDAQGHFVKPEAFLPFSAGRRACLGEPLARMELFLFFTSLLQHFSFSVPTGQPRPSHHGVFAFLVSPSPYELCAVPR
Chain of Guanine nucleotide-binding protein G(i) subunit alpha-1 (Homo sapiens) (P63096 whole entry, looked up): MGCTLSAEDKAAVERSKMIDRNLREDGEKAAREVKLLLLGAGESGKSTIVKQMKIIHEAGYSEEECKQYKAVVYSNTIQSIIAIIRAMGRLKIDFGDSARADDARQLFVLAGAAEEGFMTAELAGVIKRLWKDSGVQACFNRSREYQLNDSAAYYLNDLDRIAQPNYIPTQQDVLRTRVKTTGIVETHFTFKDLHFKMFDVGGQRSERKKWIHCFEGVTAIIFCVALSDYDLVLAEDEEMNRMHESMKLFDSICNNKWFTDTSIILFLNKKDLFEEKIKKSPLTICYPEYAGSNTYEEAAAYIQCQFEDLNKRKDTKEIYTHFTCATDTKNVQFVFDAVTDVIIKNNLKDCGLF
Chain of Pyruvate kinase PKM (Homo sapiens) (P14618 whole entry, looked up): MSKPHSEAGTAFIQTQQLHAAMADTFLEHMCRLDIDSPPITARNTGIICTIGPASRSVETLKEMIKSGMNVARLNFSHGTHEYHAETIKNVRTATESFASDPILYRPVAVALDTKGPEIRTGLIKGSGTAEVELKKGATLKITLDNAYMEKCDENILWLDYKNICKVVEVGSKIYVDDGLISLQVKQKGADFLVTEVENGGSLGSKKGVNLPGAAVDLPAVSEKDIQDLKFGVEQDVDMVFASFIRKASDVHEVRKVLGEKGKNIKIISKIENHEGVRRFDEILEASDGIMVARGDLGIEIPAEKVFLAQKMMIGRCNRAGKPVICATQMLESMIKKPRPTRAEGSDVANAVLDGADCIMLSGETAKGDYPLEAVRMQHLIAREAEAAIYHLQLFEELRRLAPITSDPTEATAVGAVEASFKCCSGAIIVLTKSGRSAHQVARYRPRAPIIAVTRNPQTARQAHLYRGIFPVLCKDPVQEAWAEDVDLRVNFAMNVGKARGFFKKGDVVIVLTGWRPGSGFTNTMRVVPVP
Chain of Pyruvate kinase (Leishmania mexicana) (Q27686 2-499 E452W): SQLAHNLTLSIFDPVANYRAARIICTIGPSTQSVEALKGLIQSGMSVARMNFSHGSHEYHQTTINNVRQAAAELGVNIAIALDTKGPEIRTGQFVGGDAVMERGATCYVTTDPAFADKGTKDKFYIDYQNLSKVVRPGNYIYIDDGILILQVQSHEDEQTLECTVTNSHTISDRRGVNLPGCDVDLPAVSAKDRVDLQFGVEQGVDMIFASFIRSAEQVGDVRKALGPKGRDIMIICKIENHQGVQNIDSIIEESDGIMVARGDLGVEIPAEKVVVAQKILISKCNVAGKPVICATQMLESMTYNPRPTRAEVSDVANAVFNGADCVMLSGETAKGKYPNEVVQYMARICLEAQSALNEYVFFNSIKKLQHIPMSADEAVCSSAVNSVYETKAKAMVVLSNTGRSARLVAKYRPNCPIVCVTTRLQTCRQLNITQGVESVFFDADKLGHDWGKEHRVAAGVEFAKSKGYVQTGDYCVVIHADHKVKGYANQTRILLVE
Chain of Alpha-galactosidase A (Homo sapiens) (P06280 whole entry, looked up): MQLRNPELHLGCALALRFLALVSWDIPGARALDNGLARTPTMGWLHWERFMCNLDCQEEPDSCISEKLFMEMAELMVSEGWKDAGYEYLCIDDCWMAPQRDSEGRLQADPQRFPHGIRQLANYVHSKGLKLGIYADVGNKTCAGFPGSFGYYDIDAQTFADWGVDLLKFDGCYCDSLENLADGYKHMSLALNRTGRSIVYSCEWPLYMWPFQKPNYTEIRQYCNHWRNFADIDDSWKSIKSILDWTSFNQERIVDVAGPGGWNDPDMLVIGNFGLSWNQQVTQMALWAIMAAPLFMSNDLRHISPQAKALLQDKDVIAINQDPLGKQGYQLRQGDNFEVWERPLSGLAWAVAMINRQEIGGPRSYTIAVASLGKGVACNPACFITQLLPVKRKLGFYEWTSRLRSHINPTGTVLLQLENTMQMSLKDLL

In the case of `Clc1ccc2c(N3CCC(CCC4CCN(c5ncnc6cc(Cl)ccc56)CC4)CC3)ncnc2c1`, the activity change, negative = inhibition in [1] is 0.285%; in assay [3], 0.959%. The Potency in [2] is 3.16 µM (active); in assay [5], above 9.22 µM; in assay [8] it was 0.794 µM (active). In [4], the activity, negative = inhibition was 0.136%. For the same molecule, the Potency entry in assay [6] and in assay [7] was “inactive” each time.

`O=c1ccn([C@@H]2O[C@@H](COP(=O)(O)OP(=O)(O)O)[C@H](O)[C@@H]2O)c(=O)[nH]1`: the activity change, negative = inhibition in [1] was 4.38% [at 38 µM]; in assay [3] it was -1.51% [at 38 µM]. Also, the Potency entry in assay [2], in assay [7], in assay [11], in assay [13], in assay [14] and in [18] was “inactive” in each case. For the same molecule, in assay [4], the activity, negative = inhibition was 11.6% [at 38 µM]. The Potency in assay [9] and in assay [5] was above 46 µM each time. Also, the molecule was called inactive in assay [10], in assay [12], in assay [15], in assay [16] and in assay [17].

With `CCn1cc(C(=O)O)c(=O)c2ccc(Cc3ccccc3)nc21`, the results for the activity change, negative = inhibition in assay [1] and in [3] were -7.45% [at 38 µM] and 2.79% [at 38 µM], respectively. Moreover, the Potency entry in assay [2], in assay [8] and in assay [19] was “inactive” throughout. Moreover, the activity, negative = inhibition in [4] is 8.13% [at 38 µM]. For the same molecule, the Potency in assay [9] and in assay [5] was above 46 µM in each case.

On to `N[C@@H]1C=CC=C(C(=O)O)C1`, for which the activity change, negative = inhibition is -1.23% [at 38 µM] in [1] and 5.33% [at 38 µM] in assay [3]. In addition, the Potency entry in [2], in [7], in assay [20], in assay [13] and in assay [18] was “inactive” throughout. For the same molecule, in assay [4], the activity, negative = inhibition was 16.2% [at 38 µM]. In addition, the Potency in assay [9] and in assay [5] was above 46 µM throughout. Moreover, the molecule was classed as inactive in assay [10], in assay [12], in assay [15], in [16] and in assay [17].
